According to PubChem BioAssay AID2018 (Sanford-Burnham Center for Chemical Genomics, 2009):
Out of some 1,200 compounds screened, about 600 (50%) were called active. Rule as the data show it: active = inhibition above about 42%; inactive = the rest. So high a share suggests a set chosen from earlier hits. This is one part of the list. Results with a measured potency or affinity are listed apart.

Molecular target: SUMO-conjugating enzyme UBC9 (Homo sapiens) (UniProt P63279)
Experiment: blockers of UBC9-mediated SUMO conjugation – biochemical, AlphaScreen, SUMOylation inhibitor project, confirmation (AID 2018)
Conditions: AlphaScreen in vitro SUMOylation assay; at 35 µM; hits give high values

Chain of SUMO-conjugating enzyme UBC9 (Homo sapiens) (P63279 whole entry, looked up): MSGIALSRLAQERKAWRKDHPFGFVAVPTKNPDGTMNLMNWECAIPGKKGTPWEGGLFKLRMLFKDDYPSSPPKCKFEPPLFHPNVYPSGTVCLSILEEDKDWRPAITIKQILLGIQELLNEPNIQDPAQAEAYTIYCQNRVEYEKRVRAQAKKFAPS

inhibition, inactive:
CCN(C(=S)Nc1cc(S(=O)(=O)N2CCOCC2)ccc1Cl)c1cccc2ccccc12 11.1%
CC(C)NC(=O)N1CCC(n2nccc2NC(=O)CCOc2ccccc2)CC1 9%
CN(C)C=Nc1ccc2nc3c(cc2c1)[nH]c1ccccc13 20.5%
CC(=O)c1ccc(N2CCN(C(=O)c3cccs3)C(C)C2)c(F)c1 (configuration not stated) 14.2%
COCCCNC(=O)c1cccn2c(=O)c3cc4ccccc4cc3nc12 16.5%
CC(C)CNC1=CC(=O)CC(c2ccco2)C1 (configuration not stated) 0.4%
O=C(NCc1ccccc1)Nc1cccn(Cc2ccc(Cl)cc2)c1=O -10.4%
COc1ccccc1NC(=O)Cn1nc(C)n2cccc2c1=O 0.4%
Cc1cc2c(NC(=O)Nc3ccc(F)cc3)cccc2nn1 10.5%
Cc1ccc(-c2nc3cc(N)ccc3o2)cc1 11.5%
CC(=O)c1ccc(NC(=O)Nc2cccnc2)cc1 -7.1%
O=C(Nc1ccc(N2CCOCC2)c2nonc12)C1CCCC1 24%

inhibition, active:
CCc1ccc2c(c1)C(NC(C)=O)C(=O)N2CCN1CCOCC1 (configuration not stated) 96.7%
Cc1ccc(NC(=O)CSc2nnc(-c3ccco3)c(-c3ccco3)n2)cc1 97.9%
N#Cc1c(N)n(-c2cccc(C(=O)O)c2)c2nc3ccccc3nc12 43%
Cc1ccc(S(=O)(=O)C(C#N)c2nc3ccccc3nc2N2CCCC2)cc1 (configuration not stated) 44.2%
Oc1ccc(/C=N/Nc2cc(N3CCCC3)nc(N3CCCC3)n2)cc1 82.3%
CN1CCc2cc3c(c4c2[C@H]1[C@H](O)c1ccccc1-4)OCO3 74%
Oc1cccc(C=Nc2cccc3ccccc23)c1O 59%
CCOc1cc2c(C#N)c(N3CCOCC3)nc(N)c2c(N)n1 44.2%
Nc1nnc(CC(=O)N/N=C/c2cc([N+](=O)[O-])cc(Br)c2O)s1 102%
O=C(CC1CS(=O)(=O)CC1CC(=O)Oc1ccccc1F)Oc1ccccc1F (configuration not stated) 102%
